The record followed here is PubChem BioAssay (NCATS).

A short description of experiment [1]: qHTS profiling for inhibitors of Plasmodium falciparum proliferation (AID 504749). Also: nearly all actives have a fitted effect of over 60% in size.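 As to activity, negative = inhibition: 0% = DMSO vehicle and full inhibition = artemisinin control.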 As to conditions: P. falciparum in erythrocytes, SYBR Green DNA, 72 h. In short, it runs like this:
(§1)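 Readout was DNA-dye fluorescence from lysed cultures, ex 485/em 535 nm. Parasitized red cells had grown 72 h with compound; data scaled between 0.29 uM artemisinin and DMSO wells and corrected using vehicle-only plates.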

The test system of experiment [2] is 3D7. The description is as above. Particulars: P. falciparum in erythrocytes, SYBR Green DNA, 72 h; series mostly up to 28.7 µM. The procedure, abridged:
as §1

For experiment [3], the system named is 7G8. Described as above. Particulars: P. falciparum in erythrocytes, SYBR Green DNA, 72 h; series mostly up to 28.7 µM. In short, it runs like this: as §1
The test system of experiment [4] is AA1029. The experiment is described as above. As to conditions: P. falciparum in erythrocytes, SYBR Green DNA, 72 h; series mostly up to 28.7 µM. In short, it runs like this:
as §1

Experiment [5] relates to AS120. The experiment is described as above. As to conditions: P. falciparum in erythrocytes, SYBR Green DNA, 72 h; series mostly up to 28.7 µM. The procedure, abridged: as §1
In experiment [6] the test system is ATS189. The description is as above. Particulars: P. falciparum in erythrocytes, SYBR Green DNA, 72 h; series mostly up to 28.7 µM. In short, it runs like this: as §1
Experiment [7] concerns ATS95. The experiment is described as above. As to conditions: P. falciparum in erythrocytes, SYBR Green DNA, 72 h; series mostly up to 28.7 µM. The procedure, abridged:
as §1

The subject of experiment [8] is C2A. The description is as above. As to conditions: P. falciparum in erythrocytes, SYBR Green DNA, 72 h; series mostly up to 28.7 µM. In short, it runs like this:
as §1

Experiment [9] has as its system CP185. The description is as above. Particulars: P. falciparum in erythrocytes, SYBR Green DNA, 72 h; series mostly up to 28.7 µM. The procedure, abridged: as §1
For experiment [10], the system named is CP191. The description is as above. Particulars: P. falciparum in erythrocytes, SYBR Green DNA, 72 h; series mostly up to 28.7 µM. The procedure, abridged: as §1
Experiment [11] deals with CP192. Described as above. Particulars: P. falciparum in erythrocytes, SYBR Green DNA, 72 h; series mostly up to 28.7 µM. The procedure, abridged: as §1
In experiment [12] the test system is CP194. Described as above. Particulars: P. falciparum in erythrocytes, SYBR Green DNA, 72 h; series mostly up to 28.7 µM. The procedure, abridged:
as §1

Experiment [13] has as its system CP201. The description is as above. As to conditions: P. falciparum in erythrocytes, SYBR Green DNA, 72 h; series mostly up to 28.7 µM. In short, it runs like this: as §1
The test system of experiment [14] is CP203. The description is as above. Particulars: P. falciparum in erythrocytes, SYBR Green DNA, 72 h; series mostly up to 28.7 µM. The procedure, abridged:
as §1

For experiment [15], the system named is CP211. The experiment is described as above. As to conditions: P. falciparum in erythrocytes, SYBR Green DNA, 72 h; series mostly up to 28.7 µM. In short, it runs like this:
as §1

The test system of experiment [16] is CP215. Described as above. Particulars: P. falciparum in erythrocytes, SYBR Green DNA, 72 h; series mostly up to 28.7 µM. In short, it runs like this:
as §1

The test system of experiment [17] is CP217. The description is as above. As to conditions: P. falciparum in erythrocytes, SYBR Green DNA, 72 h; series mostly up to 28.7 µM. The procedure, abridged: as §1
In experiment [18] the test system is CP237. The description is as above. Particulars: P. falciparum in erythrocytes, SYBR Green DNA, 72 h; series mostly up to 28.7 µM. The procedure, abridged:
as §1

The mark [19] stands for this setting: at 28.7 µM (top of the series), parasite line A.
Where [20] appears, read: at 28.7 µM (top of the series), parasite line B.
The mark [21] stands for this setting: at 12.8 µM (top of the series), parasite line A.
Setting [22] is: at 12.8 µM (top of the series), parasite line B.

Molecules are shown by their SMILES. Records with an inconclusive call do not appear. A number with no mark means an inactive call. Activity calls are given as the source filed them. Calls follow the shape of the dose curve; as a rule, active = well fitted inhibition curve with a large enough effect; inconclusive = small, poorly fitted or top-dose-only effect; inactive = flat fitted curve, though single readings scatter.
Potency is read from the fitted curve at half-maximal effect.

As for `CCOC(=O)[C@H](CCc1ccccc1)N[C@@H](C)C(=O)N1C(=O)N(C)C[C@H]1C(=O)O`, the activity, negative = inhibition in experiment [1] (setting [19]) was 8.56%; in experiment [1] (setting [20]) it was 16.1%. Besides, the Potency result in experiment [2], in experiment [3], in experiment [4], in experiment [5], in experiment [6] and in experiment [7] was “inactive” each time. Moreover, the Potency entry in [8], in experiment [9], in experiment [10], in experiment [11], in [12] and in [13] was “inactive” throughout. Further, the Potency entry in experiment [14], in experiment [15], in [16], in experiment [17] and in experiment [18] was “inactive” throughout.
As to `COc1cc2[nH]c(=O)[nH]c(=O)c2cc1OC`, the activity, negative = inhibition in [1] (setting [21]) is -1.12%; in experiment [1] (setting [22]), -2.32%.
On to `COc1ccc2c(c1)C(=O)N(CCc1ccc(S(=O)(=O)NC(=O)NC3CCCCC3)cc1)C(=O)C2(C)C`, for which the activity, negative = inhibition was 4.32% in experiment [1] (setting [21]) and -5.51% in [1] (setting [22]).
As to `COc1cc(C)c(Cc2cnc(N)nc2N)cc1OC`, the figures for the Potency in experiment [1] (parasite line A) and in [1] (parasite line B) were 4.47 µM (active) and 11.2 µM (active), respectively.
With `O=C(O)CN1C(=O)c2cccc3cccc(c23)C1=O`, the values for the activity, negative = inhibition in experiment [1] (setting [19]) and in experiment [1] (setting [20]) were -2.87% and 1.81%, respectively. Further, the Potency entry in experiment [2], in experiment [3], in experiment [4], in experiment [5], in [6] and in [7] was “inactive” each time. The Potency entry in experiment [8], in [9], in experiment [10], in experiment [11], in [12] and in [13] was “inactive” each time. Further, the Potency result in [14], in [15], in experiment [16], in [17] and in [18] was “inactive” in each case.
Turning to `CC(O)CN(CCN(CC(C)O)CC(C)O)CC(C)O` (stereo not drawn), the figures for the activity, negative = inhibition in experiment [1] (setting [19]) and in [1] (setting [20]) were 7.8% and -1.51%, respectively. Besides, the Potency entry in [2], in [3], in experiment [4], in [5], in [6] and in [7] was “inactive” in each case. Further, the Potency entry in experiment [8], in experiment [9], in experiment [10], in experiment [11], in experiment [12] and in [13] was “inactive” in each case. Moreover, the Potency entry in [14], in [15], in experiment [16], in [17] and in experiment [18] was “inactive” each time.
For `CN1CCN(C2Cc3ccccc3Sc3ccc(Cl)cc32)CC1` (stereo not drawn), the activity, negative = inhibition in [1] (setting [19]) is -18.4%; in experiment [1] (setting [20]) it was -6.83%. Besides, the Potency entry in [2], in experiment [6], in experiment [7], in [8], in [9] and in [10] was “inactive” each time. The Potency result in experiment [11], in experiment [13] and in [15] was “inactive” in each case. The Potency in experiment [3] is 8.91 µM (active).
Consider `CCCCN1CCCC[C@H]1C(=O)Nc1c(C)cccc1C`, for which the activity, negative = inhibition was 5.7% in [1] (setting [19]) and 17.3% in experiment [1] (setting [20]). The Potency entry in [2], in [3], in experiment [4], in experiment [5], in experiment [8] and in experiment [9] was “inactive” throughout. Besides, the Potency entry in [10], in experiment [11], in experiment [13], in experiment [15], in experiment [16] and in [17] was “inactive” in each case. Moreover, the Potency in experiment [18] is 8.91 µM (active).
For `COc1ccc(Cl)cc1C(=O)NCCc1ccc(S(=O)(=O)NC(=O)NC2CCCCC2)cc1`, the activity, negative = inhibition was 10.8% in experiment [1] (setting [19]) and 8.21% in experiment [1] (setting [20]). Also, the Potency result in experiment [2], in experiment [3], in [4], in experiment [5], in [6] and in experiment [7] was “inactive” in each case. Also, the Potency result in experiment [8], in [9], in experiment [10], in [11], in [12] and in experiment [13] was “inactive” each time. Besides, the Potency entry in [14], in experiment [15], in experiment [17] and in experiment [18] was “inactive” each time.
Turning to `C[C@H](N)[C@H](O)c1cccc(O)c1`, the activity, negative = inhibition in [1] (setting [21]) is 4.05%; in experiment [1] (setting [22]), -0.641%. In addition, the Potency entry in experiment [2], in experiment [3], in experiment [4], in experiment [5], in experiment [6] and in experiment [7] was “inactive” each time. For the same compound, the Potency entry in experiment [8], in experiment [9], in experiment [10], in experiment [11], in experiment [12] and in [13] was “inactive” throughout. Further, the Potency entry in experiment [15], in experiment [16], in experiment [17] and in experiment [18] was “inactive” each time.
For `CC1(C)OC(=O)NC1=O`, the activity, negative = inhibition was 17.2% in [1] (setting [19]) and 21.8% in experiment [1] (setting [20]). Also, the Potency result in [2], in experiment [3], in [4], in experiment [5], in experiment [6] and in experiment [7] was “inactive” throughout. Also, the Potency entry in experiment [8], in experiment [9], in experiment [10], in experiment [11], in [12] and in experiment [13] was “inactive” throughout. The Potency entry in [14], in [15], in [17] and in experiment [18] was “inactive” each time.
On to `O=C1NC(=O)[C@@]2(CCOc3ccc(F)cc32)N1`, for which the activity, negative = inhibition in [1] (setting [19]) was 7.16%; in [1] (setting [20]), 9.22%. Also, the Potency entry in [2], in experiment [3], in experiment [4], in experiment [5], in experiment [6] and in experiment [7] was “inactive” in each case. Further, the Potency entry in [8], in [9], in experiment [10], in experiment [11], in experiment [12] and in experiment [13] was “inactive” each time. Also, the Potency result in [14], in experiment [15], in experiment [16], in experiment [17] and in experiment [18] was “inactive” throughout.
With `CCOc1ccc2ccccc2c1C(=O)N[C@@H]1C(=O)N2[C@@H]1SC(C)(C)[C@@H]2C(=O)O`, the activity, negative = inhibition was 11.5% in [1] (setting [21]) and -19.5% in [1] (setting [22]). For the same compound, the Potency result in experiment [2], in experiment [3], in [4], in experiment [5], in experiment [6] and in [7] was “inactive” in each case. Moreover, the Potency entry in experiment [8], in [9], in experiment [10], in experiment [11], in experiment [12] and in experiment [13] was “inactive” throughout. The Potency result in experiment [15], in [16], in [17] and in [18] was “inactive” throughout.
Consider `O=C(O)c1ccccn1`, for which the activity, negative = inhibition was 0.929% in [1] (setting [19]) and -26.4% in experiment [1] (setting [20]). The Potency entry in experiment [2], in [3], in experiment [4], in experiment [5], in [6] and in experiment [7] was “inactive” each time. Moreover, the Potency entry in experiment [8], in experiment [9], in experiment [10], in experiment [11], in [12] and in experiment [13] was “inactive” each time. Also, the Potency entry in experiment [14], in experiment [15], in [17] and in experiment [18] was “inactive” each time.
`CCCCCCCCCCCCOS(=O)(=O)O`: the values for the activity, negative = inhibition in experiment [1] (setting [19]) and in [1] (setting [20]) were 2.98% and -1.46%, respectively. The Potency entry in experiment [2], in experiment [3], in [4], in experiment [5], in experiment [6] and in experiment [7] was “inactive” each time. The Potency result in experiment [8], in [9], in experiment [10], in experiment [11], in [12] and in [13] was “inactive” each time. Further, the Potency entry in experiment [14], in experiment [15], in experiment [16], in experiment [17] and in experiment [18] was “inactive” each time.
